PubChem BioAssay (EPA / NIEHS)
Results filed as inconclusive are left out. Calls of active or inactive are those of the source. Rule for the calls: active = hit-call score of the fitted dose curve at least 0.9, where 1 is the maximum; inconclusive = response in the unintended direction; inactive = score below 0.9.

Test: ATG_XTT_Cytotoxicity: Cytotoxicity Assessment in the Attagene TRANS-FACTORIAL HepG2 Assay (AID 2283584);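 for AC50: XTT signal for cell number as viability in transfected HepG2 cells; cells exposed to compound for 24 h before reading; active means loss of viability signal versus DMSO baseline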
Procedure, shortened: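 Transfect HepG2 with GAL4-UAS reporter units, dose compound, incubate 24 h, then measure viable cell number by XTT. Fit concentration response against DMSO baseline.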

| SMILES | outcome | AC50 |
| --- | --- | --- |
| CCCCC[Si](OCC)(OCC)OCC | inactive | – |
| CC1CCC(C(C)(C)O)CC1 (centres undefined) | inactive | – |
| O=CCCc1ccccc1 | inactive | – |
| Nc1cc(N)cc(C(=O)O)c1 | inactive | – |
| O=C(COc1ccc(Cl)cc1)N1CCN(Cc2ccc3c(c2)OCO3)CC1 | inactive | – |
| CCCCCCCCC=O | inactive | – |
| CC(=O)/C=C/C1=C(C)CCCC1(C)C | inactive | – |
| NC(=O)Nc1ccc(Cl)cc1 | inactive | – |
| CC1(C)[C@H](C(=O)OCc2cccc(Oc3ccccc3)c2)[C@@H]1C=C(Cl)Cl | inactive | – |
| CC(CC(C)(C)C)CC(C)(C)CC(C)(C)C (centres undefined) | inactive | – |
| Clc1sc(Cl)c(Cl)c1Cl | inactive | – |
| COc1cc2ncnc(Nc3cccc(Cl)c3)c2cc1OC | inactive | – |
| COc1c(Cl)c(Cl)c(Cl)c(Cl)c1Cl | inactive | – |
| CCCC[n+]1ccccc1 | inactive | – |
| C=CC(C)(C)O | inactive | – |
| Cc1cccc(Nc2ccccc2C(=O)O)c1C | inactive | – |
| C=CCOc1nc(OCC=C)nc(OCC=C)n1 | inactive | – |

| SMILES | outcome | AC50 |
| --- | --- | --- |
| Nc1ccc(F)c([N+](=O)[O-])c1 | inactive | – |
| Cc1ccc(C(C)C)cc1O | inactive | – |
| Cc1ccc2sc3cccc(C)c3c2c1 | inactive | – |
| O=C1NC(=O)c2ccccc21 | inactive | – |
| N#Cc1ccc(CC(=NNC(=O)Nc2ccc(OC(F)(F)F)cc2)c2cccc(C(F)(F)F)c2)cc1 | inactive | – |
| O=C(O)c1cn(C2CC2)c2cc(N3CCNCC3)c(F)cc2c1=O | inactive | – |
| COC(=O)C1=C(C)NC(C)=C(C(=O)OCCN(C)Cc2ccccc2)C1c1cccc([N+](=O)[O-])c1 (centres undefined) | inactive | – |
| OCc1cccnc1 | inactive | – |
| Clc1ccc2c(c1)C(N1CCNCC1)=Nc1ccccc1O2 | – | 41.8 µM (active) |
| O=c1oc(=O)c2cc3c(=O)oc(=O)c3cc12 | inactive | – |
| CC(CCO)CCCC(C)(C)O (centres undefined) | inactive | – |
| c1ccc2sc(SN(C3CCCCC3)C3CCCCC3)nc2c1 | inactive | – |
| Cc1cccc(C)c1C | inactive | – |
| Cc1ccc(C(=O)O)o1 | inactive | – |
| COc1ccnc(CS(=O)c2nc3cc(OC(F)F)ccc3[nH]2)c1OC (centres undefined) | inactive | – |
| Nc1cc([N+](=O)[O-])ccc1Cl | inactive | – |
| N#Cc1nc(Cl)c(Cl)c(Cl)c1Cl | – | 56.8 µM (active) |
